# “And” between values parts separate entries of the source, which are not always exact repeats. Equal values may be shown once. Inconclusive results are not listed. Entries that show only a call come without a potency. Some compounds were tested as several samples or in several runs, with calls that do not always agree. The source made the active and inactive calls. Unless noted, the call rests on the fitted dose curve; in most records, active means well fitted curve in the direction sought with a large enough effect; inconclusive means small, poorly fitted or top-dose-only effect, or another doubt; inactive means no such curve, though single readings can be large; an effect the other way counts as inactive or inconclusive. Where a SMILES comes first, the peptide text is derived from it. [ ]: non-standard residue; d: D form. pGlu = O=C1CC[C@@H](C(=O)O)N1; Thz = O=C(O)[C@@H]1CSCN1
# Key:
# [1] = molecular target: Ubiquitin carboxyl-terminal hydrolase 1 (Homo sapiens) (UniProt O94782); assay: Inhibitors of USP1/UAF1: Pilot qHTS (AID 504865); further: nearly all actives have a fitted effect of over 35% in size; further: potency means the concentration at half of the fitted maximal effect
# How it was run: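 USP1/UAF1 complex (1nM) preincubated with compound 15 min at room temperature, then Ub-Rho substrate (150nM final) added. Fluorescence read kinetically at 480/540 nm, 6 reads every 60 seconds. Buffer: 50mM HEPES pH 7.8, 0.5mM EDTA, 0.1 mg/ml BSA, 1mM TCEP, 0.01% Tween-20.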
# [2] = molecular target: Estrogen receptor (Homo sapiens) (UniProt P03372); assay: qHTS assay for small molecule antagonists of estrogen receptor alpha signaling (AID 588513; active means well fitted curve in the direction sought with a large enough effect in the signal ratio, with a control signal flat, not every such curve was filed as active; the % refers to the signal ratio)
# How it was run: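 ER-alpha-UAS-bla GripTite HEK 293 cells in medium with 2% charcoal/dextran-treated FBS were preincubated 4 h at 37 C, dosed with compound (1:2 titration), stimulated with 0.5nM 17-beta-estradiol for 18 h, then read by CCF4 beta-lactamase fluorescence.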
# [3] = qHTS for Inhibitors of ATXN expression: Validation of Cytotoxic Assay (AID 588349); further: potency means the concentration at half of the fitted maximal effect
# How it was run: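 Cytotoxicity counter-screen: ATP-based luminescent viability (CellTiter Glo) after 72 hr exposure of HEK293 cells to a compound titration at 37 degrees C.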
# [4] = molecular target: DNA dC->dU-editing enzyme APOBEC-3G (Homo sapiens) (UniProt Q9HC16); assay: qHTS for inhibitors of Vif-A3G interactions: Validation (AID 588379)
# How it was run: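 Yellow fluorescence (Ex 488, Em 500-530) of Vif-coexpressing HeLa A3G-eYFP cells, scanned by Acumen cytometer, reports blocked A3G degradation. Cells plated at 700/well overnight at 37 deg C before compound addition, then a further overnight compound incubation at 37 deg C.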
# [5] = molecular target: Estrogen receptor (Homo sapiens) (UniProt P03372); assay: qHTS assay for small molecule agonists of estrogen receptor alpha signaling (AID 588514; calls by dose curve; further: nearly all actives have a fitted effect of over 70% in size)
# How it was run: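 EC50 and efficacy came from Hill fits of beta-lactamase reporter signal (CCF4 dye, 2 h at room temperature) scaled between DMSO and 20 nM 17-beta-estradiol. Agonist mode: HEK293 ER-alpha-UAS-bla cells in charcoal/dextran-stripped serum medium, 18 h compound exposure at 37 C.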
# Chain of DNA dC->dU-editing enzyme APOBEC-3G (Homo sapiens) (Q9HC16 whole entry, looked up): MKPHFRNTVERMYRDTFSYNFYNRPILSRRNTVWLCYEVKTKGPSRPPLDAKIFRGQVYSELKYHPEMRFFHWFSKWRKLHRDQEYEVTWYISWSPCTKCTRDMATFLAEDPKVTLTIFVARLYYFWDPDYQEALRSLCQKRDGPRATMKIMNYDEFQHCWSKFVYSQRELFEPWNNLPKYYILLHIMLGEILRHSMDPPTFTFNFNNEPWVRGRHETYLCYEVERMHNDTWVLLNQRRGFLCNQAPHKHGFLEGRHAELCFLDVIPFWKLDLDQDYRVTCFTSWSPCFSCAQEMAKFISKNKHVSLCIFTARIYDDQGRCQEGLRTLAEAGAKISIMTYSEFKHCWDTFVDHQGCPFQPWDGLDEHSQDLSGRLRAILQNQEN
# Chain of Estrogen receptor (Homo sapiens) (P03372 whole entry, looked up): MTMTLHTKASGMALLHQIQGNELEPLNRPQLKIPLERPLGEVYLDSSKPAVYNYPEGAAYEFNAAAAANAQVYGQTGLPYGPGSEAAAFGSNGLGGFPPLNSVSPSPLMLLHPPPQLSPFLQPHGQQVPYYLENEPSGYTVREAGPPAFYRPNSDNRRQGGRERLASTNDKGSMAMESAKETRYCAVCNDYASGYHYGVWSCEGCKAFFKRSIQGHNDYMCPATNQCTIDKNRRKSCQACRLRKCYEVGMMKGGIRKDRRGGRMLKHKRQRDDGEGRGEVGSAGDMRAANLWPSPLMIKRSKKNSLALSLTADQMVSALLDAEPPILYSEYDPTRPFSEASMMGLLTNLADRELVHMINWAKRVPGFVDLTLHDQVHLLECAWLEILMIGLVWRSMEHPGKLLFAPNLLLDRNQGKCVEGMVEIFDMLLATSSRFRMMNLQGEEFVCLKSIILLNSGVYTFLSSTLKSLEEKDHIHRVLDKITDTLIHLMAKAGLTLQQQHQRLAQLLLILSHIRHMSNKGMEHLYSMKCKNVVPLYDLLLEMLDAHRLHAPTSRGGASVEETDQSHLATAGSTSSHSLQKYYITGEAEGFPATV
# Chain of Ubiquitin carboxyl-terminal hydrolase 1 (Homo sapiens) (O94782 whole entry, looked up): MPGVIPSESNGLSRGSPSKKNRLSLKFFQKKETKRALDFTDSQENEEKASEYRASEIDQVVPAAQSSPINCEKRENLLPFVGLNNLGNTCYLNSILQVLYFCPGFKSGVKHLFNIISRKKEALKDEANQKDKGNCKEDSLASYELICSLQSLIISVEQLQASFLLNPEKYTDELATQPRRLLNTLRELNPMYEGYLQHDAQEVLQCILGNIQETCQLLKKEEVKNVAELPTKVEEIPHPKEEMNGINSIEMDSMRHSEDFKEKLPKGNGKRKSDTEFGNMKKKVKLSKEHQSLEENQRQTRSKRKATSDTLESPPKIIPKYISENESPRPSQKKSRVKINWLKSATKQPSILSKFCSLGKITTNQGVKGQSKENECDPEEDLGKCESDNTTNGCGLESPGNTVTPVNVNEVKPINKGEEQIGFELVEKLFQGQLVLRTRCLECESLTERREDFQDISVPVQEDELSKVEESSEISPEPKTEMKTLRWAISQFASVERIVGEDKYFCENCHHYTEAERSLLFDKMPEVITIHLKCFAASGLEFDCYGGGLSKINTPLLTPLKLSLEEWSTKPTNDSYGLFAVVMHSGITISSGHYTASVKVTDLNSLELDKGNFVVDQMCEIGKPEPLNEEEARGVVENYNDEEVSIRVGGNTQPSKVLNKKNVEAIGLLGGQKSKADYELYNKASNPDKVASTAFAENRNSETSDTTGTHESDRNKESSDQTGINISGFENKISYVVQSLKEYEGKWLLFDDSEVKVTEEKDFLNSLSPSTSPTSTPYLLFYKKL
smiles,measurement,setting,value
C=C(Nc1ccc(OCC)cc1)Nc1ccc(OCC)cc1,Potency,[1],inactive
O=C1CN(/N=C/c2ccc([N+](=O)[O-])o2)C(=O)N1,Potency,[1],inactive and 50.1 µM (active)
same,outcome,[2],inactive
N.N.N.N.N.N.N.N.N.N.N.N.N.N.O.O.[Ru+4].[Ru+5].[Ru+5],Potency,[3],28.2 µM (active)
O=C(O)c1cc(O)c(O)c(O)c1,Potency,[1],inactive
same,outcome,[2],inactive
N[C@H](CCCP(=O)(O)O)C(=O)O,Potency,[4],inactive
CN1[C@@H]2CC[C@H]1CC(OC(=O)C(CO)c1ccccc1)C2 (stereo not given in full),Potency,[4],inactive
COc1cc(/C=C/C(=O)CC(=O)/C=C/c2ccc(O)c(OC)c2)ccc1O,Potency,[1],12.6 µM (active)
same,outcome,[2],inactive
c1ccc2sc(SN3CCOCC3)nc2c1,Potency,[1],inactive
CCCC(=O)OC[C@@H](OC(=O)CCC)[C@@H](OC(=O)CCC)[C@H](Cn1c2nc(=O)[nH]c(=O)c-2nc2cc(C)c(C)cc21)OC(=O)CCC,Potency,[1],39.8 µM (active)
COc1cc(/C=C/C(=O)N2CCN(CC(=O)N3CCCC3)CC2)cc(OC)c1OC,Potency,[1],inactive
N=C1N=C(N)c2cc3ccccc3cc21,outcome,[2],inactive
O=C1CC[C@@H](C(=O)N2CSC[C@H]2C(=O)O)N1 ([pGlu]-[Thz]-OH),Potency,[1],inactive
COc1cc2c3cc1Oc1cc(ccc1O)C[C@@H]1c4c(cc(OC)c(O)c4Oc4ccc(cc4)C[C@@H]3N(C)CC2)CC[N+]1(C)C,Potency,[1],inactive
Cc1c(Nc2ncccc2C(=O)O)cccc1C(F)(F)F,Potency,[1],inactive
Nc1ccc(O)c(C(=O)O)c1,Potency,[1],39.8 µM (active) and 11.2 µM (active)
same,outcome,[2],inactive
same,Potency,[5],inactive
